Measurements taken from PubChem BioAssay AID488969 (Vanderbilt High Throughput Screening Facility, 2010).
Whole data set: some 110,000 compounds, median “z-score” near -0.1, cut for the highest 2% near 2. The entries come from a sample that favours the highest values as a whole. Calls of active or inactive are those of the source.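 Rule for the calls: active = z-score in the third read window above 3 or below -3; inactive = the rest.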

biological target: Metabotropic glutamate receptor 8 (Rattus norvegicus) (UniProt P70579); experiment: mGluR8 Gi/Go-coupled signaling modulation – cell-based, rat, thallium flux, HTS, primary screen (AID 488969); conditions: HEK293 rat mGluR8, GIRK (G protein-gated inwardly rectifying potassium channel) thallium flux, FluoZin2; at 10 µM; stronger effect = higher value; submaximal glutamate (EC20) added with thallium
Sequence (P70579 whole entry, looked up): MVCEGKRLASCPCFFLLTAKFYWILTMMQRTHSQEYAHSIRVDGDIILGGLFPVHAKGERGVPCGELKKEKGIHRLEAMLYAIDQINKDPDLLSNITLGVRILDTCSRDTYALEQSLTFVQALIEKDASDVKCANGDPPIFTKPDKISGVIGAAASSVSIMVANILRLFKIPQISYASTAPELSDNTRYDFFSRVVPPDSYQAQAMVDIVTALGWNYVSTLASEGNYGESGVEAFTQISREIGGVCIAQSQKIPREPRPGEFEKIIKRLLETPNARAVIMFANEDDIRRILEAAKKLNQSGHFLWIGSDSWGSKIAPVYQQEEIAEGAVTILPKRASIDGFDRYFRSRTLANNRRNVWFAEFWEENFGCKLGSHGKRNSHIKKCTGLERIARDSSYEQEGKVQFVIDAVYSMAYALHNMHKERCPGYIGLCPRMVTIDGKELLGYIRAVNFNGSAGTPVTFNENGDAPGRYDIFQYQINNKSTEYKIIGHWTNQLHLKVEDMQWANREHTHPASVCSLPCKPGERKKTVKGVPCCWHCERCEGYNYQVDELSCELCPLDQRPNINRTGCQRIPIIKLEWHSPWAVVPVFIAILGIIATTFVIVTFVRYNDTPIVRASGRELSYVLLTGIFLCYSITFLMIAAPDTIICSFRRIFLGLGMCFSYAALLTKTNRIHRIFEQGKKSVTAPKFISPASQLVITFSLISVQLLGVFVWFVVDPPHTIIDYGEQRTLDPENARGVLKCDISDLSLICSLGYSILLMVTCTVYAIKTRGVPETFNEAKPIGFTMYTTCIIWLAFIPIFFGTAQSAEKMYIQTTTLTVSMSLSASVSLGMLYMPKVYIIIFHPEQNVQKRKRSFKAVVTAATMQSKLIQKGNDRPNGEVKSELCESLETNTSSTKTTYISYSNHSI

| SMILES | z-score |
| --- | --- |
| O=S(=O)(c1ccc(-c2nnc(SCc3nnc(-c4ccccc4)o3)o2)cc1)N1CCCC1 | 3.72 (active) |
| COc1ccc2nc(/N=C\N(C)C)sc2c1 | 0.401 |
| CCCCC1CC(CSC(=N)N)OC1=O (stereo not given) | 0.732 |
| Cc1ccc(/C=C/C(=O)NC(=S)N2CCN(C)CC2)cc1 | -0.241 |
| Cc1c(NC(=O)C(C)OC(=O)c2cc(Cl)nc(Cl)c2)c(=O)n(-c2ccccc2)n1C (stereo not given) | 0.0979 |
| CCCCn1c(SC(C)C(N)=O)nc2cc(C(=O)OC)ccc2c1=O (stereo not given) | 3 (active) |
| Cc1ccc(CNC(=O)C(Cc2ccccc2)NS(=O)(=O)c2cccs2)cc1 (stereo not given) | -0.105 |
| CC(C)C(C)(C#N)NC(=O)CSc1nnc(-c2ccccc2)o1 (stereo not given) | -0.849 |
| O=C(NC(=S)Nc1cccc(Cl)c1N1CCCCC1)c1ccco1 | 5.38 (active) |
| CC1(C)CC(=O)c2cnc(N3CCc4ccccc4C3)nc2C1 | 0.63 |
| Cc1cccc(OCC(=O)Nc2nc3ccc([N+](=O)[O-])cc3s2)c1C | -0.12 |
| O=C(CSc1nc2ccccc2[nH]1)NC1CCCc2ccccc21 (stereo not given) | 2.41 |
| O=C(CNc1ccccc1)N/N=C/c1ccc2c(c1)OCO2 | -0.247 |
| O=C(c1ccco1)N1CCN(S(=O)(=O)c2ccc(S(=O)(=O)NC3CC3)cc2)CC1 | -0.31 |
| Cc1cccc(-c2n[nH]c(=S)n2Cc2ccccc2)c1 | 1.74 |
| O=C(Cn1cncc1-c1ccc([N+](=O)[O-])cc1)Nc1cccc2ccccc12 | -0.199 |
| Cc1cc(C)c(NC(=O)C2CCCN2C(=O)NC2CCCCC2)c(C)c1 (stereo not given) | 1.35 |
| Cc1cc(NC(=O)Nc2ccccc2)n(-c2ccccc2)n1 | 10.5 (active) |
| CCN1CCN(Cc2ccccc2NC(=O)Nc2ccc(C)cc2)CC1 | 0.088 |
| CC1CN(Cc2cc(=O)[nH]c(C3CC3)n2)CC(C)O1 (stereo not given) | -0.155 |
| O=C1CCCc2sccc2N1 | -0.164 |
| C=CCn1c(SC2CCOC2=O)nc2sc(C)c(C)c2c1=O (stereo not given) | -0.995 |
| O=S(=O)(Nc1ccc2c(c1)OCCO2)c1ccc(F)cc1 | -0.102 |

| SMILES | z-score |
| --- | --- |
| Cn1nc(C(=O)NC2CCCCCC2)ccc1=O | 1.32 |
| O=C(CCN1C(=O)COc2ccccc21)N1CCN(c2ccccn2)CC1 | 0.258 |
| COc1ccc(-c2oc3ncn(CCN4CCOCC4)c(=N)c3c2-c2ccc(OC)cc2)cc1 | 2.6 |
| COC(=O)c1ccc(NC(CC(C)C)C(=O)OC)c([N+](=O)[O-])c1 (stereo not given) | 1.05 |
| Cc1cc(C)nc(N2CCCC(C(=O)NCCc3ccc(F)cc3)C2)n1 (stereo not given) | 3.52 (active) |
| Cc1ccc(-c2n[nH]c(=S)n2/N=C/c2cccs2)cc1 | 2.22 |
| COc1ccccc1C(=O)N/C(=C\c1ccc2c(c1)OCO2)C(=O)NCCc1nc2ccccc2[nH]1 | -1.09 |
| Cc1cccc(NC(=O)c2sccc2-n2cccc2)c1C | -0.81 |
| CC(=O)c1c(C)[nH]c(C(=O)OCC(=O)Nc2cccc(S(=O)(=O)N3CCCC3)c2)c1C | 0.16 |
| O=C(CCSc1ccc(Cl)cc1)NC1CCCCC1 | -0.109 |
| COc1ccc(N(C)S(=O)(=O)c2c(C)[nH]c(=O)[nH]c2=O)cc1 | 0.02 |
| O=C(O)CN1C(=O)C2(OCCCO2)c2ccccc21 | 0.0511 |
| O=C(NNC(=O)c1sc2ccccc2c1Cl)Nc1ccc(Cl)cc1 | -0.0174 |
| c1nc(N2CCOCC2)c2c3c(sc2n1)CCCC3 | -0.441 |
| COc1ccc2oc(C(=O)C3CC3)c(N)c2c1 | 1.19 |
| CCOC(=O)C1C(=O)C=C(c2ccc(NS(C)(=O)=O)cc2)CC1c1ccco1 (stereo not given) | 2.57 |
| CCOC(=O)Cn1c(=O)oc2cc(S(=O)(=O)NCCc3ccc(C)cc3)ccc21 | -0.171 |
| O=C1CCCC(=O)C1=C1SCCCS1 | -0.18 |
| COCC(=O)n1nc(NCc2ccc(OC)cc2)nc1NCc1ccc(OC)cc1 | -0.00999 |
| O=C1CCC(/C=C/c2ccccc2)=NN1Cc1ccccc1Cl | -0.293 |
| Cc1ccccc1NC(=O)c1cn(-c2ccccc2)nc1-c1ccccc1 | 0.316 |
| O=C(NC(=S)Nc1ccccc1N1CCCC1)c1ccc(-c2cccc([N+](=O)[O-])c2)o1 | 5.71 (active) |
| O=C(Nc1ccccc1)c1ccc(OC(=O)c2cc3ccccc3o2)cc1 | -0.284 |

| SMILES | z-score |
| --- | --- |
| CCC(C)n1c(-c2ccco2)nc2nc3ccccc3nc21 (stereo not given) | -1.06 |
| CC1Cc2ccccc2N1C(=O)CCNS(=O)(=O)c1cccc2nsnc12 (stereo not given) | 0.906 |
| CC(=O)c1ccc(NC(=S)N2CC(C)CC(C)C2)cc1 (stereo not given) | -0.208 |
| COc1ccc(/C=N/NC(=O)C[n+]2ccccc2)c(OC)c1OC | -0.273 |
| S=C(NCc1cccs1)Nc1ccc(Cl)cc1 | 0.118 |
| C/C(=N\NC(=O)c1cc2c(s1)CCC(C)C2)c1ccncc1 (stereo not given) | -0.506 |
| CCCSc1nnc(Nc2ccccc2C)s1 | 4.96 (active) |
| CC(C)C(=O)Nc1nc2c(ncn2C2CC(O)C(CO)O2)c(=O)[nH]1 (stereo not given) | -0.334 |
| O=C(N/N=C/c1ccc([N+](=O)[O-])s1)c1ccncc1 | -0.428 |
| COC(=O)c1cc2sc(Cl)cc2n1Cc1nc(-c2cccc(C)c2)oc1C | -0.256 |
| Cc1[nH]c2ccccc2c1/C=N/NC(=O)c1cc(-c2cccs2)[nH]n1 | -0.101 |
| CCN(CC)CC(O)COc1ccc2c(c1)OCO2 (stereo not given) | -0.199 |
| CCOc1ccc(NC(=O)CCCN2C(=S)NC(C)(C)CC2C)cc1 (stereo not given) | -0.466 |
| COc1ccccc1-n1c(CCn2nc(C)c(Br)c2C)n[nH]c1=S | -0.472 |
| Cc1ccc(C(=O)N(Nc2nc3ccccc3s2)C(=O)c2ccc(C)cc2)cc1 | 0.0589 |
| Cc1ccc(C(=O)N/N=C(/CC(=O)c2cccs2)C(F)(F)F)cc1 | 7.05 (active) |
| O=C(CN1CCOCC1)Nc1ccc(OCc2ccccc2)cc1 | 0.323 |
| NS(=O)(=O)c1ccc(NC(=S)NC(=O)c2ccco2)cc1 | -0.0865 |
| CC1(C)CC(=O)C2=C(C1)OC1=C(C(=O)CC(C)(C)C1)C2(C)C | -0.182 |
| CN(CCCC(=O)NCc1ccco1)S(=O)(=O)c1ccccc1 | 2.39 |
| CCCCCN(C(=O)CN(C)Cc1ccc(OC)cc1OC)c1c(N)n(CCCC)c(=O)[nH]c1=O | 0.0701 |
| N#Cc1cc(C(=O)c2ccccc2OCC(=O)Nc2ccccc2Cl)cn(C2CCCCC2)c1=O | -0.433 |
| CC1(C)CC(c2nc(-c3ccc(Br)cc3)cs2)CCS1 (stereo not given) | 2.26 |

| SMILES | z-score |
| --- | --- |
| COc1ccc2nc(N3C(=O)CC(Cc4ccc(Cl)cc4)C3=O)sc2c1 (stereo not given) | -0.21 |
| Cn1nc(C(F)(F)F)c2cc(NC(=O)OCC(C)(C)C)sc21 | -1.03 |
| Cc1ccc(C)c(-n2[nH]c3c4c(ccc3c2=O)C(=O)c2ccccc2C4=O)c1 | 0.0628 |
| CCOc1ccccc1N1CCN(Cc2cccc(OC)c2O)CC1 | -0.0607 |
| N#Cc1c2n(c(=O)[nH]c1=O)CCCCC2 | -0.0381 |
| Cc1cccc(CN(CC(=O)N/N=C/c2ccco2)S(=O)(=O)c2ccc(Cl)cc2)c1 | 0.848 |
| CCCCC1CC1C(=O)Nc1ncc2c(n1)CC(C)(C)CC2=O (stereo not given) | -0.185 |
| Cc1cc(C)c(NC(=O)c2ccccc2N(C)S(C)(=O)=O)c(C)c1 | 0.0701 |
| OC(COc1ccc(OCc2ccccc2)cc1)CN1CCOCC1 (stereo not given) | -0.0779 |
| O=C(NNS(=O)(=O)c1ccc(Cl)cc1)c1sccc1-n1cccc1 | 0.249 |
| Cc1ccc(-c2c(C)n([O-])c3c([n+]2=O)CCC3)cc1 | -0.263 |
| N=c1c2c(-c3ccccc3)c(-c3ccccc3)n(Cc3ccco3)c2ncn1CCN1CCOCC1 | -0.19 |
| O=C(O)C1CC(=O)N(Cc2cccs2)C1 (stereo not given) | 0.254 |
| Cc1cc(C(=O)COC(=O)Cc2n[nH]c(=O)c3ccccc23)c(C)n1-c1ccc2c(c1)OCCO2 | -0.104 |
| COc1ccc(CCNC(=S)Nc2ccc(C)cc2C)cc1 | -0.0431 |
| N=c1c2c(-c3ccccc3)c(-c3ccccc3)n(Cc3ccco3)c2ncn1CCO | 0.759 |
| CCOC(=O)c1c(-c2ccc(C)o2)csc1NC(=S)NC(=O)c1ccccc1Br | 0.406 |
| COc1ccc(NC(=O)c2ccc3snnc3c2)cc1 | -0.112 |
| C/C(=N\NC(=O)c1ccncc1)C12CC3CC(CC(C3)C1)C2 | -0.319 |
| C=CCn1c(SCC(=O)Nc2sccc2C(N)=O)nc2sc(CC)cc2c1=O | -1.15 |
| CCCn1nc(C(=O)NCCN2CCOCC2)c2ccccc2c1=O | 0.608 |
| COc1ccc(-c2nnc(-c3ccc(OCC(C)C)cc3)o2)cc1 | 0.807 |
| CCn1c(-c2csc(-c3ccc(Cl)cc3)n2)n[nH]c1=S | 1.31 |

| SMILES | z-score |
| --- | --- |
| CCn1c(=O)n(CC)c2cc([N+](=O)[O-])ccc21 | -0.0668 |
| C=CCn1c(=S)[nH]c2sc3c(c2c1=O)CCC3 | 10.9 (active) |
| CC(C)NC(=O)C12CC3CC(C1)CC(n1cnc(Cl)n1)(C3)C2 | -0.0733 |
| Cc1ccccc1NC(=S)NC(C)CCc1ccccc1 (stereo not given) | 0.22 |
| CC1CCCN(S(=O)(=O)c2ccc(C(=O)Nc3ccccc3-c3nc4ccccc4[nH]3)cc2)C1 (stereo not given) | -0.205 |
| CCOC(=O)c1ccc(S(=O)(=O)NCC(c2ccc(N(C)C)cc2)c2c[nH]c3ccccc23)cc1 (stereo not given) | 0.201 |
| O=C(CN1C(=O)CCS(=O)(=O)c2ccccc21)NCc1ccccc1 | 0.305 |
| COC(=O)C(C)C1Sc2ccccc2NC1=O (stereo not given) | -0.34 |
| COc1cc(CNCCO)cc(Br)c1OCc1ccccc1Cl | 1.32 |
| O=C(Nc1nc(-c2ccccn2)cs1)c1ccc(Br)s1 | 12.3 (active) |
| C/C(N)=C(/C#N)C(=O)CSc1nnc(Nc2ccccc2C)s1 | -0.126 |
| COc1ccccc1/C=C/C(=O)NC(=S)N(C)C1CCCCC1 | 4.46 (active) |
| CCn1c(CNC(=O)c2ccco2)nnc1SCC(=O)Nc1cc(C)c(C)cc1Br | -0.121 |
| N#CCSCC(=O)Nc1ccc(Cl)cc1 | 0.285 |
| NC(=O)C1CCCN(S(=O)(=O)c2ccccc2)C1 (stereo not given) | -0.127 |
| CC(C)NC(=O)c1ccc2c(=O)n(Cc3ccco3)c(=S)[nH]c2c1 | 0.167 |
| O=C(COc1ccccc1)N1CCN(S(=O)(=O)Cc2ccccc2)CC1 | 0.0406 |
| Cc1nn(C)cc1CNC(=O)Nc1cccc(Cl)c1 | 0.0377 |
| Cc1ccc(OCC(=O)N/N=C\c2ccncc2)c(C)c1 | 1.4 |
| CCOc1cc(C(=S)N2CCOCC2)ccc1OS(=O)(=O)c1ccccc1 | -0.19 |
| O=C(CN1CCNCC1)Nc1ccc(Oc2ccccc2)cc1 | 2.35 |
| O=C(c1ccccc1CCc1ccccc1)N1CCN(c2ccccn2)CC1 | 2.38 |
| O=C(NC(=S)Nc1ccc(S(=O)(=O)N2CCCCCC2)cc1)c1cccs1 | -0.208 |
